# Results: PubChem BioAssay AID1645838 (ICCB-Longwood Screening Facility, Harvard Medical School, 2021)
# Where “and” joins values, the source holds several entries; their conditions need not be identical. Equal values may be shown once. Out of some 2,000 compounds screened, about 100 (5%) were called active. Rule as the data show it: active = z-score above about 2; inactive = the rest. The sample as a whole holds a higher share of actives than the screen did. A structure can be active in one record and inactive in another.
# Assay: modulators of mitochondrial supercomplex assembly, cell-based, luminescence, Hoechst nuclei count (AID 1645838);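 also: control cybrid cells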;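 as to z-score: higher means more mitochondrial supercomplex formation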
# Details: Cells, luminescence/Hoechst cell count ratio, supercomplex reporter; for z-score: stronger effect = higher value; for cell count: measured here: cell number, Hoechst nuclei count
# [1] = library stock concentration (final well concentration not given) 80 uM
# [2] = library stock concentration (final well concentration not given) 400 uM
# [3] = library stock concentration (final well concentration not given) 2 mM
# [4] = library stock concentration (final well concentration not given) 10 mM
# [5] = library stock concentration (final well concentration not given) 46 uM
# [6] = library stock concentration (final well concentration not given) 278 uM
# [7] = library stock concentration (final well concentration not given) 1.67 mM
smiles,measurement,setting,value
CS(=O)c1ccc(-c2nc(-c3ccc(F)cc3)c(-c3ccncc3)[nH]2)cc1 (centres undefined),z-score,,-1.15 (inactive)
same,cell count,,5830
Oc1cc(-c2nc(-c3ccccc3)[nH]c2-c2ccncc2)ccc1Cl,outcome,library stock 10 mM,inactive; censored for cell count
same,z-score,[1],-0.487 (inactive)
same,z-score,[2],0.0422 (inactive)
same,z-score,[3],0.88 (inactive)
same,cell count,[1],6330
same,cell count,[2],6400
same,cell count,[3],5020
CN(C)CCOc1ccc(-c2nc(-c3ccc4c(c3)CCC4=NO)c(-c3ccncc3)[nH]2)cc1,outcome,library stock 10 mM,inactive; censored for cell count
same,z-score,[1],-0.227 (inactive)
same,z-score,[2],0.545 (inactive)
same,z-score,[3],2.41 (active)
same,cell count,[1],4650
same,cell count,[2],4190
same,cell count,[3],3060
NC(N)=NCCCC(NC(=O)COCC(c1ccccc1)c1ccccc1)C(=O)O (centres undefined),z-score,[1],-0.24 (inactive)
same,z-score,[2],-0.0902 (inactive)
same,z-score,[3],-0.0766 (inactive)
same,z-score,[4],0.102 (inactive)
same,cell count,[1],5010
same,cell count,[2],5210
same,cell count,[3],5170
same,cell count,[4],4630
CC(C)OC(=O)CCCC=CCC1C(O)CC(O)C1C=CC(F)(F)COc1ccccc1 (centres undefined),z-score,[1],-0.387 (inactive)
same,z-score,[2],-0.505 (inactive)
same,z-score,[3],-0.421 (inactive)
same,z-score,[4],-0.49 (inactive)
same,cell count,[1],6260
same,cell count,[2],6740
same,cell count,[3],6050
same,cell count,[4],5570
NC(CSCCB(O)O)C(=O)O (centres undefined),z-score,[5],-0.211 (inactive)
same,z-score,[6],-0.0225 (inactive)
same,z-score,[7],-0.355 (inactive)
same,z-score,[4],-0.293 (inactive)
same,cell count,[5],6150
same,cell count,[6],5500
same,cell count,[7],6170
same,cell count,[4],6060
Cn1cnc2c(F)c(Nc3ccc(Br)cc3Cl)c(C(=O)NOCCO)cc21,outcome,library stock 10 mM,inactive; censored for cell count
same,z-score,[1],0.846 (inactive)
same,z-score,[2],0.791 (inactive)
same,z-score,[3],2.06 (active)
same,cell count,[1],3770
same,cell count,[2],3780
same,cell count,[3],2320
O=C(NOCC1CC1)c1ccc(F)c(F)c1Nc1ccc(I)cc1Cl,outcome,library stock 10 mM,inactive; censored for cell count
same,z-score,[1],0.248 (inactive)
same,z-score,[2],0.901 (inactive)
same,z-score,[3],1.33 (inactive)
same,cell count,[1],4290
same,cell count,[2],3900
same,cell count,[3],3870
Cn1cnc2c(F)c(Nc3ccc(Br)cc3F)c(C(=O)NOCCO)cc21,outcome,library stock 10 mM,inactive; censored for cell count
same,z-score,[1],0.694 (inactive)
same,z-score,[2],1.23 (inactive)
same,z-score,[3],1.53 (inactive)
same,cell count,[1],5250
same,cell count,[2],4630
same,cell count,[3],2640
COc1cc(C=C(C#N)C(=O)Nc2nnc(C(F)(F)F)s2)ccc1OCc1ccc(C(F)(F)F)cc1C(F)(F)F,z-score,[5],-0.188 (inactive)
same,z-score,[6],-0.247 (inactive)
same,z-score,[7],-0.448 (inactive)
same,z-score,[4],-0.612 (inactive)
same,cell count,[5],7210
same,cell count,[6],7400
same,cell count,[7],7340
same,cell count,[4],7260
Oc1cccc(-c2nc(N3CCOCC3)c3sccc3n2)c1,z-score,,3.96 (active)
same,cell count,,2940
CS(=O)(=O)N1CCN(Cc2cc3nc(-c4cccc5[nH]ncc45)nc(N4CCOCC4)c3s2)CC1,outcome,library stock 10 mM,inactive; censored for cell count
same,z-score,[5],-0.278 (inactive)
same,z-score,[1],0.147 (inactive)
same,z-score,[6],-0.083 (inactive)
same,z-score,[2],0.745 (inactive)
same,z-score,[7],0.769 (inactive)
same,z-score,[3],1.48 (inactive)
same,cell count,[5],5360
same,cell count,[1],3950
same,cell count,[6],4950
same,cell count,[2],3220
same,cell count,[7],2910
same,cell count,[3],2350
Oc1cccc(-c2nc(N3CCOCC3)c3oc4ncccc4c3n2)c1,z-score,,2.15 (active)
same,cell count,,3000
CC(C)c1ccccc1OC(=O)NCCc1ccc2ccccc2c1,z-score,[5],-0.152 (inactive)
same,z-score,[6],0.0918 (inactive)
same,z-score,[7],-0.615 (inactive)
same,z-score,[4],-0.366 (inactive)
same,cell count,[5],6770
same,cell count,[6],6210
same,cell count,[7],7330
same,cell count,[4],5910
COc1cc(C(=O)N(CCC2CCCN2C)CC(C)=Cc2ccccc2F)cc(OC)c1OC (centres undefined),z-score,[5],0.184 (inactive)
same,z-score,[6],-0.112 (inactive)
same,z-score,[7],0.132 (inactive)
same,z-score,[4],0.652 (inactive)
same,cell count,[5],6990
same,cell count,[6],6820
same,cell count,[7],6680
same,cell count,[4],5820
CC#CCC(C)[C@H](O)/C=C/[C@@H]1[C@H]2C/C(=C\CCCC(=O)O)C[C@H]2C[C@H]1O (some centres undefined),z-score,,-0.395 (inactive)
same,cell count,,5310
OC(COc1cccc2ncccc12)CN1CCN(C2c3ccccc3C3C(c4ccccc42)C3(F)F)CC1 (centres undefined),z-score,[1],0.371 (inactive)
same,z-score,[2],0.508 (inactive)
same,z-score,[3],0.497 (inactive)
same,z-score,[4],-1.87 (inactive)
same,cell count,[1],4630
same,cell count,[2],4580
same,cell count,[3],4340
same,cell count,[4],3800
O=C(c1cccs1)c1ccc(OCCCO)c(Cl)c1Cl,z-score,,-0.51 (inactive)
same,cell count,,5410
CC1CC2OC2C=CC=CC(=O)Cc2c(Cl)c(O)cc(O)c2C(=O)O1 (centres undefined),outcome,library stock 278 µM,inactive; censored for cell count
same,outcome,library stock 1.67 mM,inactive; censored for cell count
same,outcome,library stock 10 mM,inactive; censored for cell count
same,z-score,[5],-0.774 (inactive)
same,cell count,[5],7560
CCCCC[C@@](C)(O)/C=C/[C@H]1C(=O)C[C@H](O)[C@@H]1C/C=C\CCCC(=O)O,z-score,,-0.768 (inactive)
same,cell count,,5670
O=c1ncccn1C1OC(CO)C(O)C1O (centres undefined),z-score,[5],-0.336 (inactive)
same,z-score,[6],-0.313 (inactive)
same,z-score,[7],-0.302 (inactive)
same,z-score,[4],0.386 (inactive)
same,cell count,[5],5670
same,cell count,[6],5220
same,cell count,[7],4780
same,cell count,[4],3500
c1cc2c(cc1C1CCCCC1)c1c3n2CCNC3CCC1 (centres undefined),z-score,[5],-0.207 (inactive)
same,z-score,[6],-0.279 (inactive)
same,z-score,[7],0.239 (inactive)
same,z-score,[4],3.28 (active)
same,cell count,[5],6430
same,cell count,[6],6250
same,cell count,[7],6160
same,cell count,[4],4320
CCCCCCCC/C=C\CCCCCCCC(=O)NCCS(=O)(=O)O,z-score,,-0.251 (inactive)
same,cell count,,5290
CCCCCCCCCCCCC/C=C/[C@H](O)[C@@H](CO)NC(=O)CCCCCCCCCCCCCCCCCCCCCCC,z-score,,0.79 (inactive)
same,cell count,,5520
O=C(O)CCC/C=C\CC1C2CCC(O2)C1CNNC(=O)Nc1ccccc1 (centres undefined),z-score,,-0.631 (inactive)
same,cell count,,5630
Cc1ccc(C(=O)Nc2cccc(C(F)(F)F)c2)cc1Nc1nc(-c2cccnc2)nc2c1cnn2C,outcome,library stock 10 mM,inactive; censored for cell count
same,z-score,[1],-0.121 (inactive)
same,z-score,[2],0.0935 (inactive)
same,z-score,[3],1.5 (inactive)
same,cell count,[1],5540
same,cell count,[2],5440
same,cell count,[3],3810
Cc1ccc(NC(=O)c2cccc(C(C)(C)C#N)c2)cc1Nc1ccc2ncn(C)c(=O)c2c1,outcome,library stock 10 mM,inactive; censored for cell count
same,z-score,[5],-0.155 (inactive)
same,z-score,[1],1.5 (inactive)
same,z-score,[6],0.171 (inactive)
same,z-score,[2],1.71 (inactive)
same,z-score,[7],0.888 (inactive)
same,z-score,[3],2.43 (active)
same,z-score,[4],3.11 (active)
same,cell count,[5],6500
same,cell count,[1],3700
same,cell count,[6],6060
same,cell count,[2],3410
same,cell count,[7],4330
same,cell count,[3],2280
same,cell count,[4],1960
Cc1ccc(C(=O)Nc2cccc(C(F)(F)F)c2)cc1Nc1cncc(C(N)=O)c1,z-score,[1],-0.656 (inactive)
same,z-score,[2],-0.351 (inactive)
same,z-score,[3],-0.861 (inactive)
same,z-score,[4],-0.825 (inactive)
same,cell count,[1],4950
same,cell count,[2],4630
same,cell count,[3],5070
same,cell count,[4],4410
CCCCC(C)(C)[C@H](O)/C=C/[C@@H]1[C@@H](C/C=C\CCCC(=O)O)[C@@H](O)C[C@H]1O,z-score,,-0.23 (inactive)
same,cell count,,5200
CCCCC/C=C\C=C\C(O)CCCCCCCC(=O)OC[C@@H](COC(=O)CCCCCCC/C=C\C=C\C(O)CCCCC)OC(=O)CCCCCCC/C=C\C=C\C(O)CCCCC (some centres undefined),z-score,,-0.295 (inactive)
same,cell count,,5700
CC(=O)c1ccc2c(c1)c1cc(C(C)=O)ccc1n2CCNC(C)C,outcome,library stock 2 mM,inactive; censored for cell count
same,outcome,library stock 10 mM,inactive; censored for cell count
same,z-score,[1],0.38 (inactive)
same,z-score,[2],4.83 (active)
same,cell count,[1],5240
same,cell count,[2],2850
CCCCCC(=O)CC[C@@H]1[C@@H](C/C=C\CCCC(=O)O)[C@@H](O)C[C@H]1O,z-score,,0.125 (inactive)
same,cell count,,5560
CCCCCCCCCCCCCCCCCCOC[C@H](COP(=O)([O-])OCC[N+](C)(C)C)OC(C)=O,z-score,,-1.9 (inactive)
same,cell count,,5980
CCN(CC)Cc1ccc(C(=O)N(CCc2ccccc2OC)C2CCNC2)cc1 (centres undefined),z-score,[1],0.157 (inactive)
same,z-score,[2],0.267 (inactive)
same,z-score,[3],0.915 (inactive)
same,z-score,[4],3.1 (active)
same,cell count,[1],5850
same,cell count,[2],5490
same,cell count,[3],4680
same,cell count,[4],3340
C[C@@H]1C[C@H]2O[C@@H]2/C=C\C=C\C(=O)Cc2c(Cl)c(O)cc(O)c2C(=O)O1,outcome,,inactive; censored for cell count
CCOc1cc(CC(=O)NC(CC(C)C)c2ccccc2N2CCCCC2)ccc1C(=O)O (centres undefined),z-score,[5],-0.125 (inactive)
same,z-score,[6],-0.238 (inactive)
same,z-score,[7],-0.332 (inactive)
same,z-score,[4],-0.204 (inactive)
same,cell count,[5],4820
same,cell count,[6],5070
same,cell count,[7],5220
same,cell count,[4],4740
COc1cccc2cc(-c3nc(C4CCC(C(=O)O)CC4)n4ncnc(N)c34)[nH]c12 (centres undefined),outcome,library stock 10 mM,inactive; censored for cell count
same,z-score,[1],-0.563 (inactive) and 0.107 (inactive)
same,z-score,[2],-0.188 (inactive) and 0.529 (inactive)
same,z-score,[3],1.25 (inactive) and 2.27 (active)
same,cell count,[1],4660 and 5660
same,cell count,[2],3600 and 4570
same,cell count,[3],2190 and 2510
O=C(O)C1CCC(c2cc3cccnc3c(-c3cccc(F)c3)n2)CC1 (centres undefined),z-score,[5],0.62 (inactive)
same,z-score,[6],1.24 (inactive)
same,z-score,[7],1.5 (inactive)
same,z-score,[4],1.76 (inactive)
same,cell count,[5],6220
same,cell count,[6],6290
same,cell count,[7],5980
same,cell count,[4],6420
COc1ccc(/C=C/c2cc(O)cc(O)c2)cc1O,outcome,,inactive; censored for cell count
CN(c1ccccc1CNc1nc(Nc2ccc3c(c2)CC(=O)N3)ncc1C(F)(F)F)S(C)(=O)=O,outcome,library stock 2 mM,inactive; censored for cell count
same,outcome,library stock 10 mM,inactive; censored for cell count
same,z-score,[1],0.0927 (inactive)
same,z-score,[2],0.505 (inactive)
same,cell count,[1],4980
same,cell count,[2],4440
C=CCn1c(=O)c2cnc(Nc3ccc(N4CCN(C)CC4)cc3)nc2n1-c1cccc(C(C)(C)O)n1,outcome,library stock 1.67 mM,inactive; censored for cell count
same,outcome,library stock 10 mM,inactive; censored for cell count
same,z-score,[5],-0.147 (inactive)
same,z-score,[6],-0.118 (inactive)
same,cell count,[5],4940
same,cell count,[6],4830
Cc1cnc(Nc2ccc(OCCN3CCCC3)cc2)nc1Nc1cccc(S(=O)(=O)NC(C)(C)C)c1,outcome,library stock 10 mM,inactive; censored for cell count
same,z-score,[5],-0.00359 (inactive)
same,z-score,[6],-0.105 (inactive)
same,z-score,[7],5.46 (active)
same,cell count,[5],4980
same,cell count,[6],5010
same,cell count,[7],2610
